For 16 molecules, potentiation and outcome results are on record in PubChem BioAssay.

Calls of active or inactive are those of the source.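 The calls were made as follows: active = signal rise over 3 SD above mean of control wells given weak agonist, in both repeats and first screen; inactive = the rest.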

This experiment has as its system TRPC4 (mouse), co-expressed with 5HT1a in HEK293. As to the kind of experiment: calcium flux potentiators in TRPC4/5HT1a cells, confirmation, counter-screen for TRPC4 potentiator project, cell-based, second counter screen, HEK293 TRPC4/5HT1a, Fluo-4 (AID 434979). To be noted: Fluo-4 calcium flux, at 10 µM; outcome: serotonin added at its EC20 dose unless noted; potentiation: active compounds read high, serotonin added at its EC20 dose unless noted. On the technique in general: Calcium flux is commonly read through the fluorescence of an indicator in the cells.
Consider `Clc1ccc(OCC#CCN2CCCC2)cc1`, for which the potentiation was 26% (active). `CN(CCOc1ccc(C=C2C(=O)NC(=O)NC2=O)cc1)c1ccccn1`: the outcome is “inactive [setting not given]”. Same read-out and setting: the entry for `CCN1CC2C3CCC(C)(O3)C2C1` (stereo unspecified) is “inactive”; for `CC(C)CNc1c2c(nc3ccccc13)CCC2` it is “inactive”; for `COC(=O)C1=C(c2cc3ccccc3s2)C[C@@H]2CC[C@H]1N2C(=O)NCCO` it is “inactive”. Take `Cc1ccc(-c2cc(-c3ccccc3)cc(-c3ccccc3)[n+]2-c2ccccc2)cc1`: the potentiation is 9.63% (active).

For the molecule `Nc1ccccc1-[n+]1c(-c2ccccc2)cc(-c2ccccc2)cc1-c1ccccc1`, the potentiation is 20.7% (active). Turning to `Clc1ccc2c(c1)C(c1ccccc1Cl)=NCc1nnc(N3CCN(CCOc4ccccc4)CC3)n1-2`, the potentiation was 13.8% (active). On to `Cc1ccccc1CN1CCNCC1`, for which the outcome is “inactive [setting not given]”.

Turning to `CN1CCN(Cc2cc(=O)n3ccsc3n2)CC1`, the potentiation was 20% (active). As for `CCC1=Nc2cc(C(=O)N3CCC4(CC3)OCCO4)ccc2Sc2ccc(Br)cc21`, the outcome is “inactive [setting not given]”. Regarding `CCCCN1C(=O)NC(=O)C2(Cc3c(nc4c(C)cccn4c3=O)N3CCc4ccccc4C32)C1=O` (stereo unspecified), the potentiation was 37.1% [active compounds read high] (active). Still for that read-out and setting: the figure for `C=CCOC(=O)C1=C(C)OC(N)=C(C#N)[C@@]12C(=O)N(CC(N)=O)c1ccccc12` is 7.13% (active); for `FC(F)(F)c1ccc(CN2CCNCC2)cc1` it is 25.6% [active compounds read high] (active); for `Clc1ccc(N2CCNCC2)nn1` it is 16.3% (active). As for `O=[N+]([O-])c1ccc(N2CCNCC2)cc1N1CCCCCC1`, the potentiation was 13.3% (active).
